Most compounds without a hit are left out; they make up all but 11% or so of the library.
PNC assembly inh = blocks assembly of the perinucleolar compartment. PC3M PTB-GFP, PNC prevalence imaging, 16 h; hits give low values. activity change (PNC), negative = inhibition, % at 10 µM. 140,000 compounds, 3.1% hits. AID 2417;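 active means readout at or below -70, meaning at least 70% loss of cells showing the perinucleolar compartment, a nuclear body marking cancer cells; inconclusive means readout between -30 and a set limit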;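 further: plate controls were DMSO wells for no effect and camptothecin positive control wells for full effect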
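Compounds are pinned in duplicate onto adhered PC3M cells stably expressing GFP-tagged PTB and incubated 16 h at 37 C. Cells are then fixed, nuclei stained with Hoechst, and PNC-positive cells counted.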
ALDH1A1 block = blocks purified human ALDH1A1 activity; 220,000 compounds, 7.3% hits; Purified ALDH1A1, NADH fluorescence, propionaldehyde substrate; Potency, µM (titrated, usually from 75.3 µM), inactives show at the top dose activity, negative = inhibition, hits mostly inhibitors; P00352; AID 1030; active means well fitted inhibition curve with a large enough effect, not every such curve was filed as active; inconclusive means small, poorly fitted or top-dose-only effect, or another doubt; inactive means no such curve, though single readings can be large or run the other way;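 further: potency means the concentration at half of the fitted maximal effect; plate controls were no enzyme wells and a reference inhibitor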
HPGD block = HPGD (human) dehydrogenase inhibition | AID 894 | 150,000 compounds, 4.3% hits | Potency, µM, inactives show top-dose activity change, negative = inhibition, most hits filed as inhibitors | purified HPGD, NADH fluorescence kinetic, PGE2 substrate; active means well fitted inhibition curve with a large enough effect, not every such curve was filed as active; inconclusive means small, poorly fitted or top-dose-only effect, or another doubt; inactive means no such curve, though single readings can be large or run the other way; further: potency means the concentration at half of the fitted maximal effect
Target sequence (P15428 whole entry, looked up): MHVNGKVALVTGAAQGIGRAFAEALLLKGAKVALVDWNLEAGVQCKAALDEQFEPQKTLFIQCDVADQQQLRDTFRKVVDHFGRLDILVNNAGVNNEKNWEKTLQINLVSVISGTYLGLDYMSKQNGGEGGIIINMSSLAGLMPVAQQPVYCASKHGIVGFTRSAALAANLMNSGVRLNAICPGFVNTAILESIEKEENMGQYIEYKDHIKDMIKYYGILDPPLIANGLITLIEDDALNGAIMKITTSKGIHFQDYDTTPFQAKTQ
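NADH formation kinetics: reaction with 30 uM PGE2 and 1 mM NAD+ (final), 20 nM enzyme, Tris-HCl pH 8 with Tween 20, after 15 min compound preincubation at room temperature. Fluorescence change, last versus first of five reads.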
IMPase Li inh = membrane-permeable IMPase blocker, potentiated with lithium | CHO-M1 cells, IP1 TR-FRET (IP-One), carbachol + lithium | Potency, µM (titrated, usually from 59.4 µM), for inactives: top-dose activity, negative = IMPase inhibition, actives largely listed as inhibitors | 210,000 compounds, 0.35% hits | AID 1457;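 further: IP1 builds up when IMPase is blocked and the TR-FRET signal falls; potency means the concentration at half of the fitted maximal effect; plate controls were basal vehicle for no effect and high inhibitor control for full effect; nearly all actives have a fitted effect of over 50% in size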
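Concentration–response in CHO-M1 cells, lithium-potentiated; 30 min at 37C. IP1 detected by competitive TR-FRET after 10 min lysis at RT. Hill-fitted AC50.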
IMPase cell inh = membrane-permeable compound that blocks inositol monophosphatase. AID 901. inhibition (IP1 accumulation), % at 46.1 µM. CHO-M1 cells, IP1 accumulation, HTRF TR-FRET ratio. 120,000 tested, under 10 active; active means well fitted curve in the direction sought with a large enough effect in the signal ratio, not every such curve was filed as active; inconclusive means small, poorly fitted or top-dose-only effect, or a change in a side signal; inactive means no such curve, though single readings can be large or run the other way; the % refers to the signal ratio;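 further: cells stimulated with carbachol in lithium chloride buffer; plate controls were DMSO basal wells for no effect and reference inhibitor wells for full effect; higher means more IMPase inhibition seen as more IP1 and lower FRET ratio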
Target sequence (P97697 whole entry, looked up): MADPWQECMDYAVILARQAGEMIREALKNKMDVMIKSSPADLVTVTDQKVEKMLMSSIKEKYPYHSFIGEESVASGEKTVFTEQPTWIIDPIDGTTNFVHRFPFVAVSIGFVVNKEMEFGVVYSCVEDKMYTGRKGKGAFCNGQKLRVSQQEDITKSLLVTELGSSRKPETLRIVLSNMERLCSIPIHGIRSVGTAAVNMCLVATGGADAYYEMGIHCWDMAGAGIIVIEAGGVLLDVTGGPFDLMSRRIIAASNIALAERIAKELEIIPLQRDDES
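Elevated IP1 in lysates lowers TR-FRET signal (665/620 ratio and 620 channel reported). Cells were CHO-M1, given carbachol (50 uM as added) plus 50mM LiCl, pH 7.4, 30 min, 37C; compounds titrated up to 46 uM; AC50 by Hill equation.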
NPSR antag = neuropeptide S receptor (human) antagonism, cAMP. Q6W5P4. CHO-NPSR cells, cAMP TR-FRET, antagonist mode. Potency, µM (highest dose often 38.3 µM), for inactives: at the top dose activity change, negative = inhibition, usual class: inhibitors. 220,000 compounds, 1% hits. AID 1461; further: potency means the concentration at half of the fitted maximal effect; nearly all actives have a fitted effect of over 50% in size
* hit, by the source's call; ? = inconclusive; nt = no result given; ! = repeats disagree; [ ] = dose if it differs, or a comment. Unless noted, the call rests on the fitted dose curve; in most records, active means well fitted curve in the direction sought with a large enough effect; inconclusive means small, poorly fitted or top-dose-only effect, or another doubt; inactive means no such curve, though single readings can be large; an effect the other way counts as inactive or inconclusive. Unless noted, on the % scale 0 is the no-effect control and ±100 the full control effect.

SMILES	PNC assembly inh	ALDH1A1 block	HPGD block	IMPase Li inh	IMPase cell inh	NPSR antag
Cc1ccc(C(C)C)cc1NC(=O)Nc1ccc([N+](=O)[O-])cc1	nt	nt	nt	nt	nt	10µM*
Cc1c(C(=O)N2CCCCC2)sc(NC(=O)C2CC2)c1C#N	25	-6%	14µM*	-1%[38.3 µM]	-9	-7%[46.1 µM]
COCc1cc(C)n(CC(=O)N2CCCC2)c(=O)c1C#N	nt	?	nt	-4%	nt	13%
Cn1c(=O)c([N+](=O)[O-])c(NCCc2ccccc2)c2ccccc21	?	-8%	16µM*	2%	-3	5%
Cc1ccc(OCCSc2nc3ncnc(N)c3[nH]2)cc1	nt	7%	nt	-8%	nt	10%
COC(=O)c1ccccc1NC(=O)CSc1n[nH]c(C)n1	-100*	8%	-12%	4%	2	-4%[46.1 µM]
CCOC(=O)C1=NN(C(=O)c2ccccc2)C(O)(c2ccc(C)cc2)C1 (configuration not stated)	-95*	-8%	-5%	-5%	nt	8%
CCC(C)[C@H](Nc1nc(-c2ccccc2)nc2c1oc1ccccc12)C(=O)O (some centres not stated)	76	0.79µM*	-6%	-3%[38.3 µM]	-4	-4%[46.1 µM]
Cc1ccc(NC(=O)/C=C/c2ccco2)nc1	-100*	6%	-3%	3%	4	?
CCOC(=O)N1CCN(C(=O)CSCc2nc(-c3ccccc3F)oc2C)CC1	39	22µM*	-19%	11%[38.3 µM]	5	-9%[46.1 µM]
O=CN/N=C/c1c(O)ccc2ccccc12	nt	nt	nt	nt	nt	-3%
O=C(CSc1ccc(Br)c2cccc(Cl)c12)Nc1ccc(S(=O)(=O)Nc2nccs2)cc1	nt	-4%	nt	-22%	nt	-49%
O=c1c2ccccc2cnn1-c1ccc(Br)cc1	?	0%	-6%	-10%[38.3 µM]	1	-17%[46.1 µM]
COc1ccc(/C=N/NC(=O)CN2CCSCC2)cc1C	41	10µM*	-26%	7%	nt	16%
COCCn1c(=O)c(CCc2ccccc2)nc2cnc(Oc3cccc(Cl)c3)nc21	nt	14µM*	-9%	9%	nt	nt
Cn1c(=O)c2c(nc(SCc3cccnc3)n2Cc2ccc(F)cc2)n(C)c1=O	-5	?	40µM*	21%[38.3 µM]	6	?
COc1ccc(-c2csc(C)n2)cc1	-20	6%	-4%	4%	0	-7%[46.1 µM]
O=C(NCC1CCCO1)c1ccc2c(=O)n(CC3CCCO3)c(=S)[nH]c2c1 (configuration not stated)	?	11µM*	-16%	14%[38.3 µM]	1	-14%[46.1 µM]
CC(=O)/C(=N/Nc1cccc(C)c1)N1CCOCC1	22	?	-21%	30%[38.3 µM]	4	17%[46.1 µM]
CCCn1c(CN2CCCCC2C)nc2c1c(=O)n(C)c(=O)n2C (configuration not stated)	-95*	6%	-2%	12%[38.3 µM]	9	-12%[46.1 µM]
CCn1c(SCC(N)=O)nnc1C(C)C	nt	7%	nt	-8%	nt	25%
CC1CCN(C(=O)c2ccc3c(c2)OCCO3)CC1	?	-4%	0.4µM*	-6%[38.3 µM]	4	-3%[46.1 µM]
Cc1ccc(/C=C2/NC(=O)N(Cc3ccccc3F)C2=O)s1	nt	?	nt	-12%	nt	2%
Cc1cc(C)n(-c2nnc(C)n2NS(=O)(=O)c2ccc(F)cc2)n1	12	5%	1%	-8%[38.3 µM]	-15	3%[46.1 µM]
O=C(CCC(=O)c1ccc(Br)cc1)Nc1cccc(C(F)(F)F)c1	73	0%	-9%	9%[38.3 µM]	2	-10%[46.1 µM]
COc1ccc(-n2nnnc2S(=O)(=O)CC(=O)N2CCCCC2)cc1	-21	6.3µM*	14µM*	19%[38.3 µM]	18	-9%[46.1 µM]
Cc1ccc(NC2SC(=O)N(Cc3cccc(C(=O)O)c3)C2=O)cc1 (configuration not stated)	7	25µM*	-5%	-9%[38.3 µM]	0	-4%[46.1 µM]
COc1cc2c(cc1C=O)OC(C)C2 (configuration not stated)	nt	?	nt	-5%	nt	20%

Screening results: PubChem BioAssay, National Center for Advancing Translational Sciences (NCATS)
